The source of these data is PubChem BioAssay AID504710 (Sanford-Burnham Center for Chemical Genomics, 2011).

Unmarked numbers belong to inactive results. Activity calls are given as the source filed them.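 How the source made its calls: active means inhibition reaching about 16% in any single replicate (limit read from the data); inactive means the rest.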

As a reminder, the inhibition is the relative decrease from the control value, in per cent.

For the experiment, the target named is Hexokinase HKDC1 (Homo sapiens) (UniProt Q2TB90). Nature of the experiment: compounds lowering human HKDC1 activity – biochemical, single concentration, confirmation (AID 504710). Conditions: recombinant HKDC1, G6PDH/diaphorase/resazurin fluorescence; at 20 µM; active compounds read high. (In general: Alamar Blue is a resazurin reagent that responds to reducing activity.)
Chain of Hexokinase HKDC1 (Homo sapiens) (Q2TB90 whole entry, looked up): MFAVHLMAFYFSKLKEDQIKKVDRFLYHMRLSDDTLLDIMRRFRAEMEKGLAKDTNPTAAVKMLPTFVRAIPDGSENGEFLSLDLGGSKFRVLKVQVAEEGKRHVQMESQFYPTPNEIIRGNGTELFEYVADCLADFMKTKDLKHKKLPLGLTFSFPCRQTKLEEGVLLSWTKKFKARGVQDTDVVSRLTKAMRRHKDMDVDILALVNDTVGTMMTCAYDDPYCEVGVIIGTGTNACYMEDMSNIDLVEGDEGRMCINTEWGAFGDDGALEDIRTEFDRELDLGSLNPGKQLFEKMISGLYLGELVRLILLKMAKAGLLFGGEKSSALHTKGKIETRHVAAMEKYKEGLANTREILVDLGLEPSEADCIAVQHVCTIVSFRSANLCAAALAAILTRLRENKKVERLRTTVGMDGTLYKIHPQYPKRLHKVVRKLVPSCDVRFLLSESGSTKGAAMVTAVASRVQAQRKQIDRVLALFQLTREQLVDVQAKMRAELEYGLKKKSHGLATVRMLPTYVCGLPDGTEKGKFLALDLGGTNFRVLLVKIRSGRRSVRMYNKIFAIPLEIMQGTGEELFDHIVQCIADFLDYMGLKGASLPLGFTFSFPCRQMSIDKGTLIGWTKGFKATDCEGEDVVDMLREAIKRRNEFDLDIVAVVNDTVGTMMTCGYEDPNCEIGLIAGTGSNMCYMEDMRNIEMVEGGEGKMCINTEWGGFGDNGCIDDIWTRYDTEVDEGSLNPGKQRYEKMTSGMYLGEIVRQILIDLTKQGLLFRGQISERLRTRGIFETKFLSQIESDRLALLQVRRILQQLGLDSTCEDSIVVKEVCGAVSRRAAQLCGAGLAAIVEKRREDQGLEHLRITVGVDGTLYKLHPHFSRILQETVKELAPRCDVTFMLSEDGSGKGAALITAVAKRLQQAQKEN
For `O=C1C(Nc2ccc(O)cc2)=C/C(=N/S(=O)(=O)c2cccs2)c2ccccc21`, the inhibition is 56.9% (active).

As to `COc1ccc(N=C2NN=C(c3ccc4c(c3)OCCO4)CS2)cc1`, the inhibition was -33.1%.

In the case of `COc1ccccc1C1=NNC(=Nc2cccc(S(=O)(=O)N(C)C)c2)SC1`, the inhibition was -177%.

Take `Cc1cc(C2=NNC(=Nc3ccc(S(=O)(=O)N4CCOCC4)cc3)SC2)c(C)n1C`: the inhibition is -46.6%.

As to `COCC(=O)OC1CCn2c1nc1c2C(=O)C(C)=C(NC(C)=O)C1=O` (stereo unspecified), the inhibition is 79.4% (active).

`COc1ccc(-n2c(C)cc(C(=O)CCl)c2C)cc1`: the inhibition was 34.3% (active).

On to `Cc1ccc(C)c(-n2nnnc2Sc2nnnn2-c2ccccc2)c1`, for which the inhibition is 38.7% (active).

Consider `CCCCC(CC)CN=C(N)NC(N)=NCCCCCCN=C(N)NC(N)=NCC(CC)CCCC` (stereo unspecified), for which the inhibition was 45.9% (active).

On to `CCc1ccc(S(=O)(=O)/N=C2\C=C(Nc3cccc(C(=O)O)c3)C(=O)c3ccccc32)cc1`, for which the inhibition was 64.8% (active).

As to `CCOC(=O)c1c(C)[nH]c(C2=NNC(=Nc3ccccc3OC)SC2)c1C`, the inhibition was -86.4%.

Regarding `CC(C)(C)c1ccc(-c2csc(NNC3=NCCCCC3)n2)cc1`, the inhibition was -39.4%.

Turning to `O=S(=O)(O)c1ccc(O)c2cc(Nc3ccccc3)ccc12`, the inhibition was 44.1% (active).

In the case of `Cc1ccc(NC2c3ncccc3C(=O)N2c2ccccc2C)cc1C` (stereo unspecified), the inhibition was 36.2% (active).

`Cc1cccc(C)c1Nc1nnc(SCc2cn3cccc(C)c3n2)s1`: the inhibition is 54.1% (active).

Consider `CCN(CC)Cc1cc(O)c(CN(CC)CC)cc1O`, for which the inhibition is 41.2% (active).

With `Cc1ccc2oc(=O)c3cnn(CC(=O)N4CCCCCC4)c3c2c1`, the inhibition is -63.5%.
